Results taken from PubChem BioAssay AID588827 (Broad Institute, 2011).
About 20 (0.8%) of roughly 2,400 compounds were called active. Inconclusive results (about 19%) are left out.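 Rule for the calls: active = fitted half-maximal concentration for signal decrease at or below twice the top tested dose, in every repeat run; inconclusive = repeat runs disagree, or flat partial inhibition, or poor fit; inactive = all runs flat, wrong-direction or potency beyond limit.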 Only a sample is shown. Potency and affinity values are given separately.

Test: GFP reporter loss versus dox-driven RFP – NIH3T3 R4 cells, cherry-pick, set 4, dose response (AID 588827)
Conditions: NIH3T3 R4 HSF-1 GFP reporter, heat shock, 48 h; series mostly up to 19.5 µM

outcome, inactive:
COc1ccc2nnc(-c3ccc(C(F)(F)F)cc3)n2n1
O=C1CCCC/C1=N\Nc1ccc(C2CCCCC2)cc1
COc1ccc(C(=O)C2CCCN(S(=O)(=O)c3ccccc3F)C2)c(C)c1 (stereo not given)
Cc1cc(S(=O)(=O)N2CCN=C2c2ccccc2)c(C)cc1Cl
COc1cc(/C=N/N=C2/C(=O)Nc3ccccc32)cc(OC)c1O
O=C(NCc1ccco1)C(=O)NCC(c1ccco1)N1CCOCC1 (stereo not given)
CCOC(=O)C1(CCOc2ccccc2)CCN(Cc2cccc(-n3cccn3)c2)CC1
CC(=O)N/N=C(\C)CC(=O)NC(C)(C)C
C=CCn1c(C)cc(C(=O)CSc2nnc(NC(C)C)s2)c1C
CCCCN1CNC(=S)N(c2ccc(C(=O)OCC)cc2)C1
COc1ccc(-c2oc3ccccc3c2C(=O)Oc2ccccc2)cc1
Cc1ccc(-c2nn(-c3ccccc3)cc2CN(C)C(=O)CCC(=O)O)cc1C
O=[N+]([O-])c1cccc(-c2nnc(-c3ccccc3)o2)c1
Cc1ccc(C(=O)N/C(=C/c2ccco2)C(=O)Nc2cccc(C(=O)O)c2)cc1
Cc1cccc(OCC(=O)Nc2cccc(C(=O)NCC(C)C)c2)c1
COc1ccc(C2NS(=O)(=O)N=C2N)cc1 (stereo not given)
CC(=O)C1C(=O)c2c(cccc2[N+](=O)[O-])C1=Nc1ccc(S(N)(=O)=O)cc1 (stereo not given)
CCOC(=O)N1CCN(S(=O)(=O)c2ccc3c(c2)OCC(=O)N3)CC1
Cc1ccc(-c2cn(-c3ccccc3)c(=S)[nH]2)cc1C
O=C(Nc1ccccc1N1CCCCC1)C1CCN(C(=O)c2ccc(Cl)cc2)CC1
CCOC(=O)c1c(NC(=O)CSc2nnc(-c3c[nH]c4ccccc34)n2C)sc2c1CCCC2
O=C(NCCCn1ccnc1)C(=O)NCC1OCCN1S(=O)(=O)c1cc(F)ccc1F (stereo not given)
O=C(O)CCSc1nnc(-c2ccc3c(c2)OCO3)o1
Cc1c(C(=O)c2no[n+]([O-])c2C(=O)c2cnn(C)c2C)cnn1C
O=S(=O)(Nc1cccc(Oc2cnccn2)c1)c1ccc(F)cc1
CCOc1cc(/C=N/NC(=O)c2cccc(S(=O)(=O)N3CCOCC3)c2)ccc1OCC(=O)N(C)C
Cc1ccc(-c2cc3c(N=O)c4ccccc4c-3n[nH]2)cc1
CCCN(CCC)C(=O)CSc1nc2ccsc2c(=O)n1NC(=O)c1ccccc1
COc1cccc(C(c2sc3nc(C)nn3c2O)N2CCN(C(=O)c3ccco3)CC2)c1 (stereo not given)
Cn1c(=O)c2ccccc2n(Cc2ccccc2Cl)c1=O
O=C(CCl)NC(Cc1ccccc1)c1ccccc1 (stereo not given)
COC(=O)c1cc(S(=O)(=O)NCCc2ccccc2)c[nH]1
O=C(CCl)N=c1sccn1Cc1ccc(Cl)cc1Cl
Cc1ccc(S(=O)(=O)N2CCN(CC(=O)N/N=C\c3ccncc3)CC2)cc1
O=C(O)c1ccc2nc(-c3ccccc3)sc2c1
Cn1c(=O)c2c(SCC(=O)N3CCCc4ccccc43)nc(C3CC3)nc2n(C)c1=O
Cc1ccc(C)c(NC(=O)COc2coc(CN3CCc4ccccc4C3)cc2=O)c1
Cc1ccc2[nH]c(=O)c(CN(C(=O)c3cccc([N+](=O)[O-])c3)C(C)C)cc2c1
O=C(Nc1ccc(S(=O)(=O)N2CCOCC2)cc1)c1ccc(Cl)cc1Cl
COC(=O)c1nn(-c2ccc3c(c2)CCN3C(C)=O)cc1O
Cc1cc(C)c2[nH]c(=O)c(C(c3nnnn3CC3CCCO3)N3CCC(C)CC3)cc2c1 (stereo not given)
N=C(N)SCc1ccccc1Cl
COc1ccc(C(=O)NCc2nnc(SCC(=O)N3CCC(C)CC3)o2)cc1OC
O=C(Cn1nc2ccccc2n1)N/N=C/c1cc([N+](=O)[O-])ccc1O
O=C(Oc1ccccc1Cl)c1ccc(-n2cncn2)nc1
COc1ccc(S(=O)(=O)N2CCCCCC2)cc1C(=O)OCC(=O)NC(C)(C)C
Nc1ccccc1-c1nc2ccccc2s1
COc1ccc(S(=O)(=O)N2CCCC2)cc1C(C)C
O=C(N1CCCCC1)N1CCN(S(=O)(=O)c2ccccc2)CC1
Cc1nc2sccn2c(=O)c1S(=O)(=O)Nc1ccc(N2CCOCC2)c(Cl)c1
COC(=O)c1cccc(NC(=O)CN2CCN(Cc3ccccc3)CC2)c1
CN1CCc2c(sc(/N=C/c3cc(C(C)(C)C)ccc3O)c2C#N)C1
COc1ccc2[nH]c3c(=O)n(CCCN4CCOCC4)cnc3c2c1
CCO/C(C)=C1/SC(=S)NC1=O
c1ccc(OCCSc2nc3ccccc3o2)cc1
COc1cc(NC(=O)c2cc(C)nc3ccccc23)cc(OC)c1
COc1cccc(C(=O)c2c[nH]c(C(=O)NCc3ccco3)c2)c1
COc1ccc(CNC(=O)c2cnc3scc(C)n3c2=O)cc1
COc1ccc(Cl)cc1C(=O)NCC(=O)OCc1ccccc1
O=C(CCNC(=O)c1ccc(Cl)cc1)Nc1ncccc1O
CCCCOC(=O)CSCC(=O)Nc1cc(C)on1
CCN(CC)S(=O)(=O)c1ccc2c(c1)c(=O)c(C(=O)NCc1ccco1)cn2C
CC(=O)N(c1ccc2oc(=O)sc2c1)S(=O)(=O)c1ccc(C(=O)O)cc1
CCOC(=O)c1cc(S(=O)(=O)N2CCc3ccccc32)cn1C
Fc1ccccc1N1CCN(Cc2cc(-c3ccccc3)on2)CC1
CCc1ccccc1NC(=O)CSc1nnc(-c2ccncc2)o1
COCCNC(=O)C(OC(=O)c1cccs1)c1ccccc1 (stereo not given)
COc1ccc(CCNC(=O)CN(c2ccc(OC)c(OC)c2)S(C)(=O)=O)cc1OC
CCC(NC(=S)NCc1ccccc1)C(=O)O (stereo not given)
CCOCCn1c(SCC(=O)OCc2ccccc2)nc2c1c(=O)[nH]c(=O)n2C
CC(C)c1nc2ccccc2c2nnc(SCC(=O)NCc3ccco3)n12
CC(=O)Nc1ccc(-c2cn3c(n2)SCC3)cc1
CC1(C)Cc2nc3[nH]c(=S)n(-c4ccccc4)c(=O)c3cc2CO1
Cc1ccc(S(=O)(=O)c2ccc(Oc3ccccc3)cc2)cc1
CC1CCCN(c2ncnc3c2cnn3-c2ccc(Cl)cc2)C1 (stereo not given)
COc1ccc(Cn2nnnc2C(c2cc3cccc(C)c3[nH]c2=O)N2CCN(C)CC2)cc1 (stereo not given)
CC(C)c1ccc(NC(=O)N(CCc2nc3ccccc3[nH]2)C2CCCC2)cc1
CCCS(=O)(=O)N1CCc2cc(OC)c(OC)cc2C1
CCC(Sc1nc2cc(OC)c(OC)cc2c(=O)n1CCc1ccc(S(N)(=O)=O)cc1)C(=O)NCCOC (stereo not given)
O=C(N/N=C/c1ccccn1)c1ccc([N+](=O)[O-])cc1
CN(C)c1ccc(CNc2ccc3c(c2)ncn3C(C)(C)C)cc1
COc1cccc(-n2nc(-c3ccnn3-c3cccc(Cl)c3)c(=O)n(C)c2=O)c1
CCOC(=O)c1cc2sccc2n1CC(=O)Nc1ccc(OC)cc1
Cc1cccc(-c2ocnc2C(=O)N2CCN(C(=O)c3cccs3)CC2)c1
CCOC(=O)c1c(C)nc2c(C)cccn12
CC(C)(C)C(=O)OCc1nc(-c2ccc3c(c2)OCCO3)cs1
Cc1nn(C(C)(C)C)c(C)c1/C=N/OC(=O)Nc1ccc(Cl)c(Cl)c1
Nc1nc(CSC(=S)N2CCCCC2)nc(Nc2ccccc2)n1
NS(=O)(=O)c1ccc(NC2=CC(=O)C(=O)c3ccccc32)cc1
Cn1c(NC(=O)c2ccccc2NC(=O)C(C)(C)C)nc2ccccc21
